# Measurements from PubChem BioAssay AID602393 (Broad Institute, 2012).
# In all, about 350,000 compounds went through this assay and about 7,000 (2%) were called active. This excerpt belongs to a sample that is enriched for actives. A number with no mark means an inactive call. Rule as the data show it: active = activation above about 40%; inconclusive = no clear call, values can overlap the other calls; inactive = below that.
# Assay: Bmi1 luciferase reporter increase in mESCs, primary screen, esBAF inhibitor project, mouse ES cells, Bmi1 luciferase knock-in, single point (AID 602393);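 also: 0% = median of the plate's neutral control wells and 100% = double that signal; a rise in the Bmi1 reporter signal indicates esBAF inhibition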
# Conditions: 24 h, at 12.5 µM, hits give high values, 100% = twice the neutral-well signal
row,Compound,reporter increase
1,Cn1c(NN)nc2sc3c(c2c1=O)CCC3,-3.52%
2,Nc1cc(N)nc(SCc2cccc(F)c2)n1,65% (active)
3,Cc1cccc(NC(=O)/C=C/c2ccc3c(c2)OCO3)n1,9.44%
4,COC(=O)C[C@@H]1CC[C@H]2[C@H](COc3ccc(NC(=O)c4cccs4)cc3C(=O)N2C)O1,2.44%
5,C[C@@H]1CN([C@@H](C)CO)S(=O)(=O)c2ccc(C#Cc3cccnc3)cc2O[C@@H]1CN(C)C,-4.81%
6,O=C(CCCOc1ccccc1)NNC(=O)c1ccc(Cl)cc1,-5.87%
7,Cc1ccc2nc(N3CCN(C(=O)c4ccco4)CC3)sc2c1,54.6% (active)
8,CN1C(=O)c2cc(NC(=O)c3cscn3)ccc2OC[C@H]2O[C@@H](CC(=O)NCC3CC3)CC[C@H]21,1.7%
9,O=C(C[C@H]1CC[C@H]2[C@@H](COC[C@@H](O)CN2CCC(F)(F)F)O1)NCc1ccc2c(c1)OCO2,-0.0255%
10,COc1ccccc1S(=O)(=O)N[C@@H]1CC[C@@H](CCn2cc(C3CCCCC3)nn2)O[C@H]1CO,4.02%
11,COc1ccc(-c2cc(C(=O)N3CCN(c4ccc(F)cc4)CC3)no2)cc1,5.86%
12,O=C(C[C@H]1CC[C@@H](NC(=O)c2ccccc2)[C@@H](CO)O1)NCc1ccncn1,-3.6%
13,CCCC(=O)Nc1ccc2c(c1)C(=O)N(C)C[C@H](OC)[C@H](C)CN(CCc1ccccc1)[C@H](C)CO2,-0.112%
14,O=C(NC1CCC1)[C@H]1[C@H](CO)[C@H]2Cn3c(ccc(-c4ccccc4)c3=O)[C@@H]1N2Cc1cocn1,12.8%
15,O=C(C[C@H]1C[C@H]2c3cc(NC(=O)C4CCOCC4)ccc3O[C@H]2[C@@H](CO)O1)NCC1CC1,0.385%
16,CCS(=O)(=O)c1ccc(-c2cccc(NC(=O)c3ccc(Br)o3)c2)nn1,-4.52%
17,O=C(c1ccco1)N1CCN(C(=S)Nc2cc(F)cc(F)c2)CC1,7.97%
18,O=c1oc(-c2ccco2)nc2sc3c(c12)CCCCC3,57.3% (active)
19,O=C(Nc1ccccc1C(=O)Nc1ccncc1)c1ccc([N+](=O)[O-])cc1,-2.66%
20,O=C(C[C@@H]1CC[C@@H]2[C@H](COC[C@H](O)CN2Cc2cccc(C(F)(F)F)c2)O1)NCc1ccc(F)cc1,-1.09%
21,C[C@@H]1CCCCO[C@H](CN(C)S(=O)(=O)c2cn(C)cn2)[C@H](C)CN([C@H](C)CO)C(=O)c2cc(N(C)C)ccc2O1,-3.59%

row,Compound,reporter increase
1,Cc1cccc(C(=O)Nc2ccc(C(=O)N/N=C/c3cccc(C)n3)cc2)c1,14.2%
2,C[C@H]1CN([C@@H](C)CO)C(=O)c2cc(Br)cnc2O[C@H]1CN(C)Cc1cccc(F)c1,-3.97%
3,CCC(=O)N1[C@@H]2CN(C(=O)Nc3ccc(Cl)cc3)c3ccccc3[C@@H]2[C@@H]1CO,7.74%
4,O=C(C[C@H]1C=C[C@H](NC(=O)C2CCOCC2)[C@@H](CO)O1)NCC1CC1,-1.58%
5,O=C(Nc1ccccc1)N1CCN(C2c3ccccc3-c3ccccc32)CC1,4.83%
6,COc1ccc(C2=NN(C(=O)c3ccccc3C(=O)O)C(c3ccccc3O)C2)cc1 (configuration not stated),74.8% (active)
7,Cc1nonc1C1CCCN1C(=O)c1cc(COc2cccc(C(F)(F)F)c2)on1 (configuration not stated),-1.7%
8,C[C@H](CO)N1C[C@H](C)[C@H](CN(C)C(=O)Nc2ccc(C(F)(F)F)cc2)Oc2ccc(NC(=O)C3CC3)cc2C1=O,-3.98%
9,C[C@@H]1CN([C@@H](C)CO)C(=O)c2cc(C#CCc3ccccc3)cnc2O[C@@H]1CN(C)C(=O)C1CCOCC1,-0.454%
10,CC(NC(=O)COc1cccnc1[N+](=O)[O-])c1ccc(Cl)cc1Cl (configuration not stated),0.51%
11,CO[C@@H]1CN(C)C(=O)c2cc(NC(=O)c3ccccc3F)ccc2OC[C@H](C)NC[C@@H]1C,-0.986%
12,CCC1([N+](=O)[O-])COC(c2ccc(C(C)C)cc2)OC1 (configuration not stated),98.9% (active)
13,COc1ccc(CN2C(=O)C(C)S/C2=N/N=C/c2ccco2)cc1 (configuration not stated),70.2% (active)
14,CCn1c(SCC(=O)Nc2nccs2)nnc1-c1ccncc1,-8.57%
15,COc1cc(OC)cc(-c2cc3ccc(F)cc3cn2)c1,58.7% (active)
16,COc1ccccc1S(=O)(=O)N[C@@H]1C=C[C@H](CC(=O)N2CCOCC2)O[C@@H]1CO,-2.3%
17,O=C(C[C@H]1CC[C@H]2[C@@H](COC[C@@H](O)CN2C(=O)c2ccc3c(c2)OCO3)O1)NC1Cc2ccccc2C1,-0.266%
18,C[C@H]1CN([C@@H](C)CO)C(=O)c2cccc(NS(=O)(=O)c3cccs3)c2O[C@H]1CN(C)C(=O)Nc1ccccc1,-1.97%
19,Cc1cccc(S(=O)(=O)N2CC[C@@H]3[C@H]2c2cc(C#Cc4ccc(F)cc4)ccc2N[C@@H]3CO)c1,1.22%
20,Cc1noc(C)c1NC(=O)N(C)C[C@@H]1Oc2ccc(NS(C)(=O)=O)cc2C(=O)N([C@H](C)CO)C[C@@H]1C,-2.07%
21,O=C(C[C@@H]1CC[C@H]2NC[C@H](O)COC[C@@H]2O1)NCCN1CCCCC1,6.52%

row,Compound,reporter increase
1,O=C(C[C@@H]1CC[C@@H](NC(=O)C2CC2)[C@H](CO)O1)NCc1ccncc1,-3.27%
2,CSCCNC(=O)c1ccc2nc(Cc3ccccc3F)oc2c1,70.4% (active)
3,Cc1nonc1C(=O)N/N=C/c1ccc(O)cc1,50.7% (active)
4,C[C@H](CO)N1C[C@H](C)[C@H](CN(C)S(=O)(=O)c2cn(C)cn2)Oc2c(NC(=O)C3CCOCC3)cccc2C1=O,-1.13%
5,Cc1nn(-c2ccc([N+](=O)[O-])cc2)c(N)c1-c1ccccc1,49.1% (active)
6,CO[C@@H]1CN(C)C(=O)c2cc(NC(=O)c3ccccc3F)ccc2OC[C@@H](C)N(CC2CC2)C[C@H]1C,1.73%
7,CS(=O)(=O)Nc1ccc2c(c1)[C@@H]1C[C@H](CC(=O)NCc3ccccn3)O[C@@H](CO)[C@@H]1O2,0.762%
8,O=C(CC1CC1)N1CC[C@@H]2[C@@H](CO)Nc3ccc(-c4ccccc4)cc3[C@@H]21,-5.1%
9,Cc1ccc(S(=O)(=O)c2c(COC(=O)c3cccc(Cl)c3)c(-c3ccccc3)nn2C)cc1,12.1%
10,Cc1cccc(NC(=O)Cc2ccc(Br)cc2)n1,44.9% (active)
11,c1ccc(-c2csc(N3CCc4ccccc4C3)n2)cc1,21.9%
12,Cn1cnc(S(=O)(=O)N2C[C@@H](O)COC[C@H]3O[C@H](CC(=O)N4CCN(c5ccccc5)CC4)CC[C@@H]32)c1,0.849%
13,COc1cccc(/C=N\Nc2nncc(-c3ccccc3)n2)c1,4.67%
14,Cc1cccc(CSc2ccc(-c3cccs3)nn2)c1,50.5% (active)
15,Cc1ccc(-c2csc(NC(=O)Cc3cccs3)n2)cc1C,48.9% (active)
16,C[C@H](CO)N1C[C@H](C)[C@H](CN(C)C(=O)Nc2ccc3c(c2)OCO3)Oc2ccc(NS(=O)(=O)c3ccc(Cl)cc3)cc2CC1=O,4.87%
17,COC(=O)C1CCN(C(=O)c2cc(=O)[nH]c3ccccc23)CC1,-0.707%
18,CCOC(=O)c1[nH]c(C)c(C(=O)OCC(=O)N2c3ccccc3CC2C)c1C (configuration not stated),-0.495%
19,CC1CCN(c2ccc(-c3ccc(NC(=O)c4ccco4)cc3)nn2)CC1,55.6% (active)
20,C[C@@H]1CN([C@@H](C)CO)C(=O)Cc2cc(NS(=O)(=O)c3ccc(F)cc3)ccc2O[C@@H]1CN(C)S(=O)(=O)c1cccs1,4.77%
21,C[C@@H](NC(=O)[C@H]1[C@H](CO)[C@H]2Cn3c(cccc3=O)[C@H]2N1C(=O)C1CC1)c1ccccc1,2.89%

row,Compound,reporter increase
1,O=C(c1nnc(-c2ccc(Cl)cc2)o1)C1CCCC1,19.6%
2,COc1ccccc1CNC(=O)C[C@@H]1CC[C@H]2[C@@H](COc3ccc(NS(=O)(=O)c4ccc(C)cc4)cc3C(=O)N2C)O1,1.61%
3,COC(=O)/C=C/C(=O)NCc1ccco1,8.72%
4,COc1ccc(CNC(=O)C[C@H]2CC[C@H](NC(=O)Nc3ccc4c(c3)OCO4)[C@H](CO)O2)cc1,-2.93%
5,CCCc1cn(CC[C@@H]2CC[C@@H](NC(=O)C3CC3)[C@H](CO)O2)nn1,1.12%
6,CNS(=O)(=O)c1ccc(NC(=O)Nc2ccc3c(c2)OCO3)cc1,52.5% (active)
7,Cn1c(=NC(=O)C2CC2)sc2cc(F)cc(F)c21,62% (active)
8,COc1ccc(CNc2ncnc3ccccc23)cc1,-11.7%
9,O=C(c1ccccc1)N1C[C@@H]2[C@H](c3ccccc31)[C@@H](CO)N2Cc1cc(F)ccc1F,-1.5%
10,C[C@@H]1CCCCO[C@H](CN(C)C(=O)CCCN(C)C)[C@H](C)CN([C@H](C)CO)C(=O)c2cc(NC(=O)CCC(F)(F)F)ccc2O1,-8.36%
11,O=C(Nc1cccc(Cl)c1Cl)c1ccccc1NC(=O)C1CC=CCC1C(=O)O (configuration not stated),5.49%
12,CC=Cc1ccc2n(c1=O)C[C@@H]1[C@@H](CO)[C@H](C(=O)NCc3cccc(OC)c3)N[C@H]21 (mixture of isomers),0.983%
13,C[C@H](CO)N1C[C@H](C)[C@H](CN(C)S(C)(=O)=O)Oc2c(NC(=O)Nc3cccc4ccccc34)cccc2C1=O,-0.771%
14,COc1ccc(C(=O)Nc2nncs2)c(OC)c1,72.1% (active)
15,COc1cc(NC(=O)CN(C)S(=O)(=O)c2ccc3nc(C)sc3c2)cc(OC)c1,-1.66%
16,C[C@H]1CCCCO[C@H](CN(C)C(=O)Nc2ccccc2)[C@@H](C)CN([C@@H](C)CO)C(=O)c2cc(NC(=O)CCC(F)(F)F)ccc2O1,-7.05%
17,CO[C@@H]1CN(C)C(=O)c2cc(NS(=O)(=O)Cc3ccccc3)ccc2OC[C@H](C)NC[C@H]1C,-0.575%
18,CC(C)CNS(=O)(=O)c1ccc(C(=O)Nc2ccc3c(c2)OCO3)cc1,-0.727%
19,C[C@@H]1CN([C@@H](C)CO)S(=O)(=O)c2ccc(-c3cncnc3)cc2O[C@@H]1CN(C)C(=O)C1CC1,-3.14%
